# Assay results as given in PubChem BioAssay (NCI).
# About 79,000 compounds went through this panel and 15% of them were active in at least one assay; those are over-represented in the sample as a whole. Values without a mark were called inactive. The source made the active and inactive calls. Rule as the data show it: active = growth inhibition above about 70%; inactive = the rest.
# Key:
# [1] = NCI Yeast Anticancer Drug Screen. Data for the rad52 strain (AID 147);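 also: 0% = growth of vehicle-treated control cultures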; settings: S. cerevisiae rad52 mutant growth inhibition, active compounds read high
# How it was run: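 DNA repair-defective yeast; compound exposure; growth scored against vehicle controls.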
# [2] = NCI Yeast Anticancer Drug Screen. Data for the wt1 strain (AID 149);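 also: 0% = growth of vehicle-treated wt1 cultures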; settings: S. cerevisiae wt1 strain (SPY 50644) growth inhibition, active compounds read high
# How it was run: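 Growth inhibition read against vehicle controls after compound exposure of the wt1 yeast strain.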
# [3] = NCI Yeast Anticancer Drug Screen. Data for the rad50EPP+ strain (AID 151);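 also: 0% = growth of vehicle-treated control cultures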; settings: S. cerevisiae rad50 mutant strain, active compounds read high
# How it was run: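 rad50EPP+ yeast treated with test compounds. Readout: growth vs vehicle control.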
# [4] = NCI Yeast Anticancer Drug Screen. Data for the mgt1 strain (AID 153); settings: S. cerevisiae mgt1 mutant growth inhibition, active compounds read high
# How it was run: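 Growth inhibition relative to vehicle controls was scored for the mgt1 yeast strain after compound exposure.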
# [5] = NCI Yeast Anticancer Drug Screen. Data for the rad50 strain (AID 155);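 also: 0% = growth of vehicle-only cultures of the same strain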; settings: S. cerevisiae rad50 strain growth inhibition, active compounds read high
# How it was run: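 Readout: growth inhibition relative to vehicle-treated cultures. Compound exposure was carried out in a genetically defined yeast strain deficient in DNA damage repair.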
# [6] = NCI Yeast Anticancer Drug Screen. Data for the mec2-1 strain (AID 157); settings: S. cerevisiae mec2-1 strain, active compounds read high
# How it was run: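 Growth inhibition is read against vehicle-treated controls after compound exposure of the mec2-1 yeast strain, which is defective in DNA damage repair or cell cycle control.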
# [7] = NCI Yeast Anticancer Drug Screen. Data for the rad14 strain (AID 159);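 also: 0% = growth of vehicle-treated control cultures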; settings: S. cerevisiae rad14 strain growth inhibition, active compounds read high
# How it was run: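 Growth inhibition vs vehicle controls; genetically altered yeast strain (DNA damage repair defect) treated with test compounds.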
# [8] = NCI Yeast Anticancer Drug Screen. Data for the sgs1 mgt1 strain (AID 161);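 also: 0% = growth of cultures given vehicle only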; settings: S. cerevisiae sgs1 mgt1 strain, active compounds read high
# How it was run: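 Compounds are added to genetically altered yeast, and growth is compared with cultures given vehicle alone to give percent inhibition.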
# [9] = NCI Yeast Anticancer Drug Screen. Data for the CLN2oe strain (AID 163);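 also: 0% = growth of vehicle-only control cultures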; settings: S. cerevisiae CLN2oe strain, active compounds read high
# How it was run: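 Compound-treated yeast; growth vs vehicle ctrl = % inhibition. Genetically altered strain (cell-cycle control).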
# [10] = NCI Yeast Anticancer Drug Screen. Data for the cln2 rad14 strain (AID 165);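 also: 0% = growth equal to vehicle treated cultures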; settings: S. cerevisiae cln2 rad14 strain, active compounds read high
# How it was run: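 Growth inhibition, relative to vehicle-treated controls, is the read-out. The test organism is a yeast strain with defined genetic alterations, cln2 rad14.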
# [11] = NCI Yeast Anticancer Drug Screen. Data for the wt2 strain (AID 169);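 also: 0% = growth of vehicle-treated yeast cultures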; settings: S. cerevisiae wt2 strain growth inhibition, active compounds read high
# How it was run: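 Compound exposure of yeast; growth compared with vehicle controls; inhibition reported.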
# [12] = NCI Yeast Anticancer Drug Screen. Data for the mlh1 strain (AID 171);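 also: 0% = growth of vehicle-treated control cultures of the same strain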; settings: S. cerevisiae mlh1 strain growth inhibition, active compounds read high
# How it was run: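 Compounds are applied to a genetically altered yeast strain, and its growth is compared with that of vehicle-treated cultures to give percent inhibition.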
# [13] = NCI Yeast Anticancer Drug Screen. Data for the sgs1 strain (AID 173);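 also: 0% = growth of vehicle-only control cultures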; settings: S. cerevisiae sgs1 mutant, active compounds read high
# How it was run: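 Compounds applied to genetically altered yeast; growth compared with vehicle-treated cultures to give % inhibition.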
# [14] = NCI Yeast Anticancer Drug Screen. Data for the mlh1 rad18 strain (AID 175); settings: S. cerevisiae mlh1 rad18 strain growth inhibition, active compounds read high
# How it was run: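 Cells of a genetically altered yeast strain, deficient in DNA damage repair, were treated with compound. Their growth was then compared with that of vehicle-treated cultures to give inhibition.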
# [15] = NCI Yeast Anticancer Drug Screen. Data for the bub3 strain (AID 167); settings: S. cerevisiae bub3 mutant strain, active compounds read high
# How it was run: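 Readout: yeast growth inhibition, expressed relative to vehicle-only wells. The test organism is a mutant strain from a panel with lesions in DNA repair or checkpoint genes.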
# [16] = NCI Yeast Anticancer Drug Screen. Data for the rad18 strain (AID 177); settings: S. cerevisiae rad18 mutant growth inhibition, active compounds read high
# How it was run: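 Compounds are applied to a repair-deficient yeast strain, and growth is compared with that of vehicle-treated cultures to give percent inhibition.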
# [17] = at 5.0 µM (retest, dose inferred, filed as 0.5)
# [18] = at 50.0 µM (retest, dose inferred, filed as 5.0)
smiles,measurement,setting,value
Cc1ccc2c3ccc4c(c3n(C)c2c1)C(=O)C=CC4=O,growth inhibition,[1]; at 1.2 µM,-55%
same,growth inhibition,[1]; at 3.7 µM,-66%
same,growth inhibition,[1]; at 11.0 µM,-53%
same,growth inhibition,[1]; at 33.0 µM,-37%
same,growth inhibition,[1]; at 100.0 µM,22%
same,growth inhibition,[2]; at 1.2 µM,-22%
same,growth inhibition,[2]; at 3.7 µM,-16%
same,growth inhibition,[2]; at 11.0 µM,-18%
same,growth inhibition,[2]; at 33.0 µM,-1%
same,growth inhibition,[2]; at 100.0 µM,33%
same,growth inhibition,[3]; at 1.2 µM,-3%
same,growth inhibition,[3]; at 3.7 µM,24%
same,growth inhibition,[3]; at 11.0 µM,31%
same,growth inhibition,[3]; at 33.0 µM,76% (active)
same,growth inhibition,[3]; at 100.0 µM,91% (active)
same,growth inhibition,[4]; at 1.2 µM,20%
same,growth inhibition,[4]; at 3.7 µM,11%
same,growth inhibition,[4]; at 11.0 µM,22%
same,growth inhibition,[4]; at 33.0 µM,40%
same,growth inhibition,[4]; at 100.0 µM,78% (active)
same,growth inhibition,[5]; at 1.2 µM,-4%
same,growth inhibition,[5]; at 3.7 µM,-5%
same,growth inhibition,[5]; [17],7%
same,growth inhibition,[5]; at 11.0 µM,3%
same,growth inhibition,[5]; at 33.0 µM,10%
same,growth inhibition,[5]; [18],49%
same,growth inhibition,[5]; at 50.0 µM,57.8%
same,growth inhibition,[5]; at 100.0 µM,53%
same,growth inhibition,[6]; at 1.2 µM,-22%
same,growth inhibition,[6]; at 3.7 µM,-11%
same,growth inhibition,[6]; [17],7%
same,growth inhibition,[6]; at 11.0 µM,-3%
same,growth inhibition,[6]; at 33.0 µM,23%
same,growth inhibition,[6]; [18],42%
same,growth inhibition,[6]; at 50.0 µM,51.5%
same,growth inhibition,[6]; at 100.0 µM,66%
same,growth inhibition,[7]; at 1.2 µM,-9%
same,growth inhibition,[7]; at 3.7 µM,-12%
same,growth inhibition,[7]; at 11.0 µM,-9%
same,growth inhibition,[7]; at 33.0 µM,-6%
same,growth inhibition,[7]; at 100.0 µM,59%
same,growth inhibition,[8]; [17],9%
same,growth inhibition,[8]; [18],58%
same,growth inhibition,[8]; at 50.0 µM,67.2%
same,growth inhibition,[9]; at 1.2 µM,-5%
same,growth inhibition,[9]; at 3.7 µM,-4%
same,growth inhibition,[9]; at 11.0 µM,-3%
same,growth inhibition,[9]; at 33.0 µM,9%
same,growth inhibition,[9]; at 100.0 µM,27%
same,growth inhibition,[10]; [17],18%
same,growth inhibition,[10]; [18],50%
same,growth inhibition,[10]; at 50.0 µM,33.7%
same,growth inhibition,[11]; at 1.2 µM,-47%
same,growth inhibition,[11]; at 3.7 µM,-28%
same,growth inhibition,[11]; at 11.0 µM,-30%
same,growth inhibition,[11]; at 33.0 µM,-29%
same,growth inhibition,[11]; at 100.0 µM,38%
same,growth inhibition,[12]; at 1.2 µM,-10%
same,growth inhibition,[12]; at 3.7 µM,-3%
same,growth inhibition,[12]; at 11.0 µM,16%
same,growth inhibition,[12]; at 33.0 µM,46%
same,growth inhibition,[12]; at 100.0 µM,81% (active)
same,growth inhibition,[13]; at 1.2 µM,-32%
same,growth inhibition,[13]; at 3.7 µM,-24%
same,growth inhibition,[13]; at 11.0 µM,-16%
same,growth inhibition,[13]; at 33.0 µM,16%
same,growth inhibition,[13]; at 100.0 µM,63%
same,growth inhibition,[14]; [17],21%
same,growth inhibition,[14]; [18],77% (active)
same,growth inhibition,[14]; at 50.0 µM,68%
Oc1ccc(O)c(Cc2ccccc2)c1,growth inhibition,[1]; at 1.2 µM,21%
same,growth inhibition,[1]; at 3.7 µM,48%
same,growth inhibition,[1]; at 11.0 µM,89% (active)
same,growth inhibition,[1]; at 33.0 µM,97% (active)
same,growth inhibition,[1]; at 100.0 µM,99% (active)
same,growth inhibition,[2]; at 1.2 µM,6%
same,growth inhibition,[2]; at 3.7 µM,14%
same,growth inhibition,[2]; at 11.0 µM,29%
same,growth inhibition,[2]; at 33.0 µM,50%
same,growth inhibition,[2]; at 100.0 µM,93% (active)
same,growth inhibition,[3]; at 1.2 µM,56%
same,growth inhibition,[3]; at 3.7 µM,88% (active)
same,growth inhibition,[3]; at 11.0 µM,95% (active)
same,growth inhibition,[3]; at 33.0 µM,98% (active)
same,growth inhibition,[3]; at 100.0 µM,99% (active)
same,growth inhibition,[4]; at 1.2 µM,4%
same,growth inhibition,[4]; at 3.7 µM,13%
same,growth inhibition,[4]; at 11.0 µM,37%
same,growth inhibition,[4]; at 33.0 µM,78% (active)
same,growth inhibition,[4]; at 100.0 µM,99% (active)
same,growth inhibition,[5]; at 1.2 µM,37%
same,growth inhibition,[5]; at 3.7 µM,87% (active)
same,growth inhibition,[5]; [17],77% (active)
same,growth inhibition,[5]; at 11.0 µM,97% (active)
same,growth inhibition,[5]; at 33.0 µM,99% (active)
same,growth inhibition,[5]; [18],97% (active)
same,growth inhibition,[5]; at 50.0 µM,79.3% (active)
same,growth inhibition,[5]; at 100.0 µM,99% (active)
same,growth inhibition,[6]; at 1.2 µM,6%
same,growth inhibition,[6]; at 3.7 µM,30%
same,growth inhibition,[6]; [17],-9%
same,growth inhibition,[6]; at 11.0 µM,75% (active)
same,growth inhibition,[6]; at 33.0 µM,100% (active)
same,growth inhibition,[6]; [18],68%
same,growth inhibition,[6]; at 50.0 µM,84.3% (active)
same,growth inhibition,[6]; at 100.0 µM,100% (active)
same,growth inhibition,[7]; at 1.2 µM,17%
same,growth inhibition,[7]; at 3.7 µM,34%
same,growth inhibition,[7]; at 11.0 µM,73% (active)
same,growth inhibition,[7]; at 33.0 µM,98% (active)
same,growth inhibition,[7]; at 100.0 µM,99% (active)
same,growth inhibition,[8]; [17],-20%
same,growth inhibition,[8]; [18],68%
same,growth inhibition,[8]; at 50.0 µM,92.5% (active)
same,growth inhibition,[9]; at 1.2 µM,3%
same,growth inhibition,[9]; at 3.7 µM,28%
same,growth inhibition,[9]; at 11.0 µM,40%
same,growth inhibition,[9]; at 33.0 µM,72% (active)
same,growth inhibition,[9]; at 100.0 µM,98% (active)
same,growth inhibition,[15]; at 1.2 µM,8%
same,growth inhibition,[15]; at 3.7 µM,25%
same,growth inhibition,[15]; [17],-26%
same,growth inhibition,[15]; at 11.0 µM,63%
same,growth inhibition,[15]; at 33.0 µM,97% (active)
same,growth inhibition,[15]; [18],88% (active)
same,growth inhibition,[15]; at 50.0 µM,98.3% (active)
same,growth inhibition,[15]; at 100.0 µM,99% (active)
same,growth inhibition,[11]; at 1.2 µM,-2%
same,growth inhibition,[11]; at 3.7 µM,1%
same,growth inhibition,[11]; at 11.0 µM,23%
same,growth inhibition,[11]; at 33.0 µM,58%
same,growth inhibition,[11]; at 100.0 µM,87% (active)
same,growth inhibition,[12]; at 1.2 µM,9%
same,growth inhibition,[12]; at 3.7 µM,22%
same,growth inhibition,[12]; at 11.0 µM,47%
same,growth inhibition,[12]; at 33.0 µM,89% (active)
same,growth inhibition,[12]; at 100.0 µM,98% (active)
same,growth inhibition,[13]; at 1.2 µM,16%
same,growth inhibition,[13]; at 3.7 µM,45%
same,growth inhibition,[13]; at 11.0 µM,94% (active)
same,growth inhibition,[13]; at 33.0 µM,99% (active)
same,growth inhibition,[13]; at 100.0 µM,99% (active)
same,growth inhibition,[14]; [17],36%
same,growth inhibition,[14]; [18],95% (active)
same,growth inhibition,[14]; at 50.0 µM,98% (active)
same,growth inhibition,[16]; at 1.2 µM,27%
same,growth inhibition,[16]; at 3.7 µM,52%
same,growth inhibition,[16]; at 11.0 µM,87% (active)
same,growth inhibition,[16]; at 33.0 µM,97% (active)
same,growth inhibition,[16]; at 100.0 µM,99% (active)
